Consider 10 sequences from PMC11006913.

Experiment in all cases: PBM; 200 nM protein, PBS
Conditions in all cases: dsDNA, one strand shown

For one assay, the target named is ALX4 (Homo sapiens, UniProt Q9H161 200-286).
The target of assay [1] is T1, PAX4 (Homo sapiens, UniProt O43316 9-242, R200K).
T1 sequence: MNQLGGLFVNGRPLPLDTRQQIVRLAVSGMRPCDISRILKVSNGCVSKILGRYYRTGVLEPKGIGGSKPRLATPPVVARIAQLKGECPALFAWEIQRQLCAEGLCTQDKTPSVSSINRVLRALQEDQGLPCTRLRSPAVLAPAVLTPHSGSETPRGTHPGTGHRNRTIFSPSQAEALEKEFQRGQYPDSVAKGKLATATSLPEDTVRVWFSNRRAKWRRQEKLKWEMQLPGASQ

The target in assay [2] is PRRX1 (Homo sapiens, UniProt P54821 80-166, F113S).
Assay [3] deals with T2, PAX4 (Homo sapiens, UniProt O43316 9-242, R200Q).
T2 sequence: T1 sequence with K192Q

For assay [4], the target named is T3, PAX4 (Homo sapiens, UniProt O43316 9-242, F177V).
T3 sequence: T1 sequence with F169V, K192R

In assay [5] the target is T4, PAX4 (Homo sapiens, UniProt O43316 9-242, F177Y).
T4 sequence: T1 sequence with F169Y, K192R

The target of assay [6] is PRRX1 (Homo sapiens, UniProt P54821 80-166).
Assay [7] deals with HOXA4 (Homo sapiens, UniProt Q00056 201-287, W262R).
The target of assay [8] is HOXA4 (Homo sapiens, UniProt Q00056 201-287, R217L).
Assay [9] has as its target HOXA4 (Homo sapiens, UniProt Q00056 201-287).
In assay [10] the target is MSX2 (Homo sapiens, UniProt P35548 130-214).
The target of assay [11] is MSX2 (Homo sapiens, UniProt P35548 130-214, F161Y).
Assay [12] concerns the target HOXA4 (Homo sapiens, UniProt Q00056 201-287, W262F).
The target of assay [13] is VAX1 (Homo sapiens, UniProt Q5SQQ9 86-172, K157R).
For assay [14], the target named is T5, VENTX (Homo sapiens, UniProt O95231 78-163, Y115F).
T5 sequence: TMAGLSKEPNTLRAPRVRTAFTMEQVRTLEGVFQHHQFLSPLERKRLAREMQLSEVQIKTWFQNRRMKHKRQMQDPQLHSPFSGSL

The target in another assay is HOXA2 (Homo sapiens, UniProt O43364 129-215, R185T).
The target in assay [15] is VAX1 (Homo sapiens, UniProt Q5SQQ9 86-172, T142I).
Assay [16] has as its target T6, VENTX (Homo sapiens, UniProt O95231 78-163, R121Q).
T6 sequence: T5 sequence with F38Y, R44Q

Residue numbers refer to the chain shown, from its start.

Sequence of PRRX1 (Homo sapiens, UniProt P54821 80-166, F113S) (P54821 80-166 F113S): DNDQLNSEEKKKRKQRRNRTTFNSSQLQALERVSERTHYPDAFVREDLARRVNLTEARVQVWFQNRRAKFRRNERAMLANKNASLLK
Sequence of HOXA4 (Homo sapiens, UniProt Q00056 201-287, W262F) (Q00056 201-287 W262F): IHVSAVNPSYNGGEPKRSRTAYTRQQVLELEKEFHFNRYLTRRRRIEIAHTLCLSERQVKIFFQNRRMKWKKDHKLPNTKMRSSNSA
Sequence of PRRX1 (Homo sapiens, UniProt P54821 80-166) (P54821 80-166): as the sequence (P54821 80-166 F113S) above, with S34F counted along it
Sequence of VAX1 (Homo sapiens, UniProt Q5SQQ9 86-172, K157R) (Q5SQQ9 86-172 K157R): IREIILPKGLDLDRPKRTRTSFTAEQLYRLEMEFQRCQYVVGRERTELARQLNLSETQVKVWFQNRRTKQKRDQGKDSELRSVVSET
Sequence of VAX1 (Homo sapiens, UniProt Q5SQQ9 86-172, T142I) (Q5SQQ9 86-172 T142I): as the sequence (Q5SQQ9 86-172 K157R) above, with T57I, R72K counted along it
Sequence of MSX2 (Homo sapiens, UniProt P35548 130-214, F161Y) (P35548 130-214 F161Y): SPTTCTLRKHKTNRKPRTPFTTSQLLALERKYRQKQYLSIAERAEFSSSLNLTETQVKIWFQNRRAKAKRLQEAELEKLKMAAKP
Sequence of ALX4 (Q9H161 200-286): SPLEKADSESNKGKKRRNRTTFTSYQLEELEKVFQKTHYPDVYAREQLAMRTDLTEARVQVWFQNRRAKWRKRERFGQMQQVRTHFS
Sequence of MSX2 (Homo sapiens, UniProt P35548 130-214) (P35548 130-214): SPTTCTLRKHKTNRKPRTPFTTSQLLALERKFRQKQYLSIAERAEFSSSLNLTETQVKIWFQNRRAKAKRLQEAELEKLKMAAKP
Sequence of HOXA2 (O43364 129-215 R185T): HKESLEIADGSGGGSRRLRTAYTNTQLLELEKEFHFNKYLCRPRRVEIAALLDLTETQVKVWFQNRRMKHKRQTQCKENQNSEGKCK
Sequence of HOXA4 (Homo sapiens, UniProt Q00056 201-287, R217L) (Q00056 201-287 R217L): as the sequence (Q00056 201-287 W262F) above, with R17L, F62W counted along it
Sequence of HOXA4 (Homo sapiens, UniProt Q00056 201-287, W262R) (Q00056 201-287 W262R): as the sequence (Q00056 201-287 W262F) above, with F62R counted along it
Sequence of HOXA4 (Homo sapiens, UniProt Q00056 201-287) (Q00056 201-287): as the sequence (Q00056 201-287 W262F) above, with F62W counted along it

On to AATTAGAT, for which the binding signal with ALX4 is 13.7 upbm affinity estimate (log intensity, higher = more binding, comparable within an allelic series); with PAX4 [1] it was 11.7 upbm affinity estimate (log intensity, higher = more binding, comparable within an allelic series); with PRRX1 [2], 11.1 upbm affinity estimate (log intensity, higher = more binding, comparable within an allelic series); with PAX4 [3] it was 12 upbm affinity estimate (log intensity, higher = more binding, comparable within an allelic series); with PAX4 [4], 10.6 upbm affinity estimate (log intensity, higher = more binding, comparable within an allelic series); in the assay with PAX4 [5], 10.9 upbm affinity estimate (log intensity, higher = more binding, comparable within an allelic series). Moreover, the binding signal with PRRX1 [6] was 13.3 upbm affinity estimate (log intensity, higher = more binding, comparable within an allelic series).

Consider CAATTACG, for which the binding signal with HOXA4 [7] is 10.4 upbm affinity estimate (log intensity, higher = more binding, comparable within an allelic series); with HOXA4 [8] it was 11.6 upbm affinity estimate (log intensity, higher = more binding, comparable within an allelic series); in the assay with HOXA4 [9], 13.1 upbm affinity estimate (log intensity, higher = more binding, comparable within an allelic series); with MSX2 [10], 13.7 upbm affinity estimate (log intensity, higher = more binding, comparable within an allelic series); with MSX2 [11], 13.4 upbm affinity estimate (log intensity, higher = more binding, comparable within an allelic series); with HOXA4 [12], 10.9 upbm affinity estimate (log intensity, higher = more binding, comparable within an allelic series). The binding signal with VAX1 [13] was 12.3 upbm affinity estimate (log intensity, higher = more binding, comparable within an allelic series).

As to CAATTACA, the binding signal with PRRX1 [2] is 10.9 upbm affinity estimate (log intensity, higher = more binding, comparable within an allelic series); with MSX2 [10], 13.7 upbm affinity estimate (log intensity, higher = more binding, comparable within an allelic series); with MSX2 [11], 13.3 upbm affinity estimate (log intensity, higher = more binding, comparable within an allelic series); with PRRX1 [6] it was 13.2 upbm affinity estimate (log intensity, higher = more binding, comparable within an allelic series).

With AATTAAGC, the binding signal was 13.7 upbm affinity estimate (log intensity, higher = more binding, comparable within an allelic series) with ALX4; 11.7 upbm affinity estimate (log intensity, higher = more binding, comparable within an allelic series) with PAX4 [1]; 11 upbm affinity estimate (log intensity, higher = more binding, comparable within an allelic series) in the assay with PRRX1 [2]; 11.5 upbm affinity estimate (log intensity, higher = more binding, comparable within an allelic series) with VENTX [14]; 12.5 upbm affinity estimate (log intensity, higher = more binding, comparable within an allelic series) in the assay with HOXA2; 12 upbm affinity estimate (log intensity, higher = more binding, comparable within an allelic series) in the assay with PAX4 [3]. Moreover, the binding signal was 10.5 upbm affinity estimate (log intensity, higher = more binding, comparable within an allelic series) with PAX4 [4]; 11 upbm affinity estimate (log intensity, higher = more binding, comparable within an allelic series) with PAX4 [5]; 12.9 upbm affinity estimate (log intensity, higher = more binding, comparable within an allelic series) with MSX2 [11]; 12.3 upbm affinity estimate (log intensity, higher = more binding, comparable within an allelic series) with VAX1 [15]; 11.5 upbm affinity estimate (log intensity, higher = more binding, comparable within an allelic series) with HOXA4 [12]; 13.3 upbm affinity estimate (log intensity, higher = more binding, comparable within an allelic series) with PRRX1 [6].

For the sequence ACAATTAG, the binding signal with VENTX [16] is 11.8 upbm affinity estimate (log intensity, higher = more binding, comparable within an allelic series); with VENTX [14], 11.6 upbm affinity estimate (log intensity, higher = more binding, comparable within an allelic series); in the assay with MSX2 [10] it was 13.7 upbm affinity estimate (log intensity, higher = more binding, comparable within an allelic series); with MSX2 [11], 13.3 upbm affinity estimate (log intensity, higher = more binding, comparable within an allelic series).

Take AATTAGCG: the binding signal is 11.9 upbm affinity estimate (log intensity, higher = more binding, comparable within an allelic series) with VENTX [16]; 13.9 upbm affinity estimate (log intensity, higher = more binding, comparable within an allelic series) in the assay with ALX4; 11.8 upbm affinity estimate (log intensity, higher = more binding, comparable within an allelic series) in the assay with PAX4 [1]; 11 upbm affinity estimate (log intensity, higher = more binding, comparable within an allelic series) in the assay with PRRX1 [2]; 11.6 upbm affinity estimate (log intensity, higher = more binding, comparable within an allelic series) with VENTX [14]; 12.6 upbm affinity estimate (log intensity, higher = more binding, comparable within an allelic series) with HOXA2. Further, the binding signal in the assay with PAX4 [3] was 12.3 upbm affinity estimate (log intensity, higher = more binding, comparable within an allelic series); with PAX4 [4], 10.4 upbm affinity estimate (log intensity, higher = more binding, comparable within an allelic series); with MSX2 [10] it was 13.5 upbm affinity estimate (log intensity, higher = more binding, comparable within an allelic series); with PAX4 [5], 11 upbm affinity estimate (log intensity, higher = more binding, comparable within an allelic series); in the assay with MSX2 [11] it was 13 upbm affinity estimate (log intensity, higher = more binding, comparable within an allelic series); with VAX1 [15] it was 12.4 upbm affinity estimate (log intensity, higher = more binding, comparable within an allelic series). For the same sequence, the binding signal with PRRX1 [6] is 13.3 upbm affinity estimate (log intensity, higher = more binding, comparable within an allelic series); in the assay with VAX1 [13], 12.5 upbm affinity estimate (log intensity, higher = more binding, comparable within an allelic series).

For CAATTAGG, the binding signal with VENTX [16] is 12 upbm affinity estimate (log intensity, higher = more binding, comparable within an allelic series); with VENTX [14], 11.7 upbm affinity estimate (log intensity, higher = more binding, comparable within an allelic series); with HOXA2 it was 12.9 upbm affinity estimate (log intensity, higher = more binding, comparable within an allelic series); in the assay with MSX2 [10] it was 13.8 upbm affinity estimate (log intensity, higher = more binding, comparable within an allelic series); with MSX2 [11], 13.4 upbm affinity estimate (log intensity, higher = more binding, comparable within an allelic series); with VAX1 [15], 12.8 upbm affinity estimate (log intensity, higher = more binding, comparable within an allelic series). Also, the binding signal with VAX1 [13] was 12.7 upbm affinity estimate (log intensity, higher = more binding, comparable within an allelic series).

Regarding AATTAACT, the binding signal with ALX4 is 13.9 upbm affinity estimate (log intensity, higher = more binding, comparable within an allelic series); in the assay with PAX4 [1] it was 11.7 upbm affinity estimate (log intensity, higher = more binding, comparable within an allelic series); in the assay with PRRX1 [2], 11.2 upbm affinity estimate (log intensity, higher = more binding, comparable within an allelic series); in the assay with HOXA2, 12.5 upbm affinity estimate (log intensity, higher = more binding, comparable within an allelic series); with HOXA4 [8] it was 12.1 upbm affinity estimate (log intensity, higher = more binding, comparable within an allelic series); with PAX4 [3], 12.1 upbm affinity estimate (log intensity, higher = more binding, comparable within an allelic series). Further, the binding signal is 10.5 upbm affinity estimate (log intensity, higher = more binding, comparable within an allelic series) with PAX4 [4]; 13.5 upbm affinity estimate (log intensity, higher = more binding, comparable within an allelic series) with MSX2 [10]; 10.9 upbm affinity estimate (log intensity, higher = more binding, comparable within an allelic series) in the assay with PAX4 [5]; 13.1 upbm affinity estimate (log intensity, higher = more binding, comparable within an allelic series) with MSX2 [11]; 11.5 upbm affinity estimate (log intensity, higher = more binding, comparable within an allelic series) with HOXA4 [12]; 13.3 upbm affinity estimate (log intensity, higher = more binding, comparable within an allelic series) with PRRX1 [6].

Turning to ATAATTGG, the binding signal was 14 upbm affinity estimate (log intensity, higher = more binding, comparable within an allelic series) with ALX4; 11.5 upbm affinity estimate (log intensity, higher = more binding, comparable within an allelic series) with PRRX1 [2]; 11.9 upbm affinity estimate (log intensity, higher = more binding, comparable within an allelic series) with PAX4 [3]; 14.1 upbm affinity estimate (log intensity, higher = more binding, comparable within an allelic series) with MSX2 [10]; 13.7 upbm affinity estimate (log intensity, higher = more binding, comparable within an allelic series) with MSX2 [11]; 13.4 upbm affinity estimate (log intensity, higher = more binding, comparable within an allelic series) with PRRX1 [6].

For CAATTAGA, the binding signal with VENTX [16] was 11.8 upbm affinity estimate (log intensity, higher = more binding, comparable within an allelic series); with ALX4 it was 13.8 upbm affinity estimate (log intensity, higher = more binding, comparable within an allelic series); in the assay with PRRX1 [2], 10.9 upbm affinity estimate (log intensity, higher = more binding, comparable within an allelic series); with HOXA2, 12.5 upbm affinity estimate (log intensity, higher = more binding, comparable within an allelic series); in the assay with MSX2 [10], 13.8 upbm affinity estimate (log intensity, higher = more binding, comparable within an allelic series); with MSX2 [11] it was 13.4 upbm affinity estimate (log intensity, higher = more binding, comparable within an allelic series). Also, the binding signal with VAX1 [15] is 12.2 upbm affinity estimate (log intensity, higher = more binding, comparable within an allelic series); in the assay with PRRX1 [6], 13.2 upbm affinity estimate (log intensity, higher = more binding, comparable within an allelic series); with VAX1 [13] it was 12.3 upbm affinity estimate (log intensity, higher = more binding, comparable within an allelic series).
